Our source for the activity change, negative = cytotoxicity and Potency values is PubChem BioAssay (NCATS).

Molecules are shown by their SMILES. Results filed as inconclusive are left out. Unmarked numbers belong to inactive results. The source made the active and inactive calls. Calls come from the whole dose curve; as a rule, active = well fitted cell-killing curve with a large enough effect; inconclusive = small, poorly fitted or top-dose-only effect, or effect the other way; inactive = flat fitted curve, though single readings scatter.

Common to all, as to assay: Primary qHTS to identify gynecologic anti-cancer compounds using libraries of approved drugs and bioactive compounds (AID 1345084); note: nearly all actives have a fitted effect of over 55% in size
For orientation: Quantitative high-throughput screening tests each substance at several concentrations.

One assay relates to CAOV3. The following applies: Gynecologic cancer cell panel viability, ATPlite luminescence, 48 h; series mostly up to 57.5 µM. In a few lines: (§1)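 Five-point cytotoxicity, 48 h drug exposure at 37 C, 5% CO2, on cells seeded 16 h beforehand. ATP content read by ATPlite luminescence.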
(In general: ATP-based viability assays read luminescence as a measure of living cells.)

The subject of another assay is CASKI. As to conditions: Gynecologic cancer cell panel viability, ATPlite luminescence, 48 h; series mostly up to 57.5 µM. An outline of the steps: as §1
Another assay has as its system HeLa. The following applies: Gynecologic cancer cell panel viability, ATPlite luminescence, 48 h; series mostly up to 57.5 µM. In a few lines:
as §1

Another assay has as its system OV90. The following applies: Gynecologic cancer cell panel viability, ATPlite luminescence, 48 h; series mostly up to 57.5 µM. In a few lines:
as §1

The next assay deals with SKOV3. As to conditions: Gynecologic cancer cell panel viability, ATPlite luminescence, 48 h; series mostly up to 57.5 µM. An outline of the steps:
as §1

For a further assay, the system named is JEG-3. The following applies: Gynecologic cancer cell panel viability, ATPlite luminescence, 48 h; series mostly up to 57.5 µM. An outline of the steps: as §1
For the next assay, the system named is Tov-21-G. The following applies: Gynecologic cancer cell panel viability, ATPlite luminescence, 48 h; series mostly up to 57.5 µM. An outline of the steps: as §1
The test system of a further assay is Tov112D. As to conditions: Gynecologic cancer cell panel viability, ATPlite luminescence, 48 h; series mostly up to 57.5 µM. An outline of the steps: as §1
The next assay relates to Es-2. The following applies: Gynecologic cancer cell panel viability, ATPlite luminescence, 48 h; series mostly up to 57.5 µM. In a few lines: as §1
The subject of the next assay is Hek293T. The following applies: Gynecologic cancer cell panel viability, ATPlite luminescence, 48 h, control line for the selectivity index; series mostly up to 57.5 µM. An outline of the steps:
as §1

For the next assay, the system named is PA-1. As to conditions: Gynecologic cancer cell panel viability, ATPlite luminescence, 48 h; series mostly up to 57.5 µM. An outline of the steps: as §1
% is set by controls: 0 for no effect and ±100 for the full control effect; potency is the fitted concentration of half-maximal effect.

On to `COC1C(O)C(OC2CCC3(C)C(CCC45CCC6C7(COC(=O)C7)OC4(O)C6(C)CCC35)C2)OC(C)C1OC1OC(CO)C(OC2OC(CO)C(O)C(O)C2O)C(O)C1O` (stereo not drawn), for which the activity change, negative = cytotoxicity in the assay with CAOV3 is 5.13% [at 11.6 µM]; in the assay on CASKI, 22.8% [at 11.6 µM]; in the assay with HeLa it was -19.8% [at 11.6 µM]; in the assay with OV90, -0.158% [at 11.6 µM]; in the assay with SKOV3, -3.24% [at 11.6 µM].
Take `COc1cc(/C=C2\CCCN([C@@H](C)c3ccc(F)cc3)C2=O)ccc1-n1cnc(C)c1`: the Potency result in the assay with CAOV3, with CASKI, in the assay on HeLa, in the assay on JEG-3, with OV90 and with Tov-21-G was “inactive” throughout. Moreover, the Potency entry with Tov112D was “inactive”.
With `COc1ccc(CN2CCN(C(=O)CCNC(=O)c3ccc(C(C)(C)C)cc3)CC2)cc1`, the Potency entry in the assay on CAOV3, in the assay on CASKI, in the assay on Es-2, with HeLa, with JEG-3 and in the assay on OV90 was “inactive” throughout. For the same compound, the Potency entry with SKOV3, with Tov-21-G and with Tov112D was “inactive” in each case.
Consider `C/C=C(\C)C(=O)OC1C(C)C2(O)C(C=C(CO)CC3(O)C(=O)C(C)=CC32)C2C(C)(C)C12OC(C)=O` (stereo not drawn), for which the Potency result in the assay on CAOV3, in the assay on CASKI, in the assay with HeLa, with Hek293T, with JEG-3 and with PA-1 was “inactive” throughout. For the same compound, the Potency entry with SKOV3, in the assay with Tov-21-G and in the assay with Tov112D was “inactive” throughout. Further, the Potency with Es-2 was 0.224 µM (active).
Turning to `C=C1C(=O)OC2C(OC(=O)C=C(C)C)C(C)=C3C(=O)C=C(C)C3C(O)C12` (stereo not drawn), the Potency in the assay with CAOV3 was 11.2 µM (active); in the assay on SKOV3, 12.6 µM (active). Further, the Potency entry with CASKI, with HeLa and in the assay with Tov112D was “inactive” each time.
With `COc1cc2c(NC3CCN(C(C)C)CC3)nc(N3CCC(F)(F)CC3)nc2cc1OCCCN1CCCC1`, the Potency with CAOV3 was 8.91 µM (active); with CASKI, 31.6 µM (active); in the assay with JEG-3, 22.4 µM (active); with OV90 it was 11.2 µM (active); in the assay with PA-1 it was 22.4 µM (active).
As to `C/C=C(\C)C(=O)O[C@@H]1[C@@H](C)[C@]2(O)[C@@H]3C=C(C)C(=O)[C@H]3CC(CO)=C[C@H]2C2C(C)(C)[C@@]21OC(=O)C(C)CC` (stereo partly drawn), the Potency result in the assay on CAOV3, in the assay with CASKI, with HeLa, with Hek293T, in the assay on PA-1 and with SKOV3 was “inactive” throughout. For the same compound, the Potency result in the assay with Tov-21-G and in the assay with Tov112D was “inactive” throughout. Besides, in the assay with Es-2, the Potency was 0.355 µM (active).
For `C/C=C(\C)C(=O)OC1C(C)C2(O)C(C=C(CO)CC3(O)C(=O)C(C)=CC32)C2C(C)(C)C12OC(=O)C(C)C` (stereo not drawn), the Potency result in the assay with CAOV3, in the assay with CASKI, in the assay on Es-2, with HeLa, in the assay on Hek293T and in the assay with OV90 was “inactive” each time. Besides, the Potency entry in the assay with PA-1, in the assay with SKOV3, with Tov-21-G and in the assay on Tov112D was “inactive” throughout.
In the case of `Cn1c(=O)c2c(ncn2Cc2ccc(C(C)(C)C)cc2)n(C)c1=O`, in the assay on CAOV3, the Potency result is “inactive”. Besides, the Potency in the assay on JEG-3 was 14.1 µM (active); in the assay on OV90, 10 µM (active).
For `FC(F)(F)c1ccc(/C=C/c2nc(COc3ccc(CCCCn4ccnn4)cc3)co2)cc1`, the Potency result with CAOV3, in the assay on HeLa, in the assay with Hek293T, in the assay with Tov-21-G and in the assay on Tov112D was “inactive” each time.
Turning to `COc1cc(Br)c(S(=O)(=O)Nc2ccc(Cl)c(O[C@@H]3CCN(C)C3)c2)cc1OC`, the Potency result in the assay with CAOV3, with Es-2, in the assay on HeLa, with JEG-3 and with Tov112D was “inactive” throughout.
For the compound `CCCC(Nc1nc(-c2ccc(NC(=O)NCC)c(OC)c2)ncc1C)c1cccnc1` (stereo not drawn), the Potency result in the assay with CAOV3 is “inactive”. In addition, the Potency with Es-2 was 0.251 µM (active); in the assay with HeLa it was 0.158 µM (active); with PA-1, 0.251 µM (active); in the assay with Tov-21-G, 0.316 µM (active); in the assay with Tov112D it was 0.158 µM (active).
Regarding `COc1cc(C[C@H]2C(=O)OC[C@@H]2Cc2ccc(OC)c(OC)c2)ccc1O`, the Potency entry in the assay on CAOV3, in the assay on HeLa, with JEG-3, in the assay on OV90, with PA-1 and in the assay with Tov-21-G was “inactive” each time. In addition, the Potency result in the assay with Tov112D was “inactive”.
Consider `Cc1nc(-c2cn3c(n2)-c2ccc(-c4cnn(C(C)(C)C(N)=O)c4)cc2OCC3)n(C(C)C)n1`, for which the Potency was 35.5 µM (active) in the assay with CAOV3, 15.8 µM (active) in the assay with Hek293T, 0.631 µM (active) in the assay with SKOV3 and 11.2 µM (active) with Tov-21-G. Further, the Potency entry in the assay with Es-2, in the assay with HeLa and in the assay with Tov112D was “inactive” throughout.
As for `C=C(NC(=O)C(=C)NC(=O)c1csc(C2=NC3c4csc(n4)C4NC(=O)c5csc(n5)C(C(C)(O)C(C)O)NC(=O)C5CSC(=N5)/C(=C/C)NC(=O)C(C(C)O)NC(=O)c5csc(n5)C3(CC2)NC(=O)C(C)NC(=O)C(=C)NC(=O)C(C)NC(=O)C(C(C)CC)NC2C=Cc3c(C(C)O)cc(nc3C2O)C(=O)OC4C)n1)C(N)=O` (stereo not drawn), the Potency in the assay with CAOV3 is 25.1 µM (active); with Hek293T, 17.8 µM (active); with PA-1, 28.2 µM (active). Besides, the Potency entry with HeLa, in the assay on OV90 and in the assay with Tov112D was “inactive” in each case.
Consider `Cc1cc(-c2nc(-c3ccc(OC(F)(F)F)cc3)no2)nn1Cc1ccnc(N2CCN(C3CC3)CC2)c1`, for which the Potency result in the assay on CAOV3, with Es-2, with HeLa, with Hek293T, in the assay with JEG-3 and with PA-1 was “inactive” in each case. The Potency result with Tov-21-G and in the assay on Tov112D was “inactive” throughout.
For the compound `CCCCNc1ncc2c(-c3ccc(S(=O)(=O)N4CCOCC4)cc3)nn(C3CCC(O)CC3)c2n1` (stereo not drawn), the Potency with CAOV3 is 7.94 µM (active); in the assay with HeLa, 10 µM (active). Also, the Potency result in the assay with JEG-3 is “inactive”.
`CN(C)CC1CCn2c(c(C3=C(c4cn(C)c5ccccc45)C(=O)NC3=O)c3ccccc32)C1` (stereo not drawn): the values for the Potency in the assay on CAOV3 and in the assay with OV90 were 22.4 µM (active) and 12.6 µM (active), respectively. In addition, the Potency result in the assay with Hek293T, in the assay with JEG-3 and in the assay with Tov112D was “inactive” each time.
As to `CC(C)=C1C[C@@]2(C)C(=CC1=O)CC[C@@H](OC(=O)/C(C)=C/CO)[C@@H]2C`, the Potency result in the assay with CAOV3, in the assay with HeLa, in the assay on Hek293T, in the assay on JEG-3, with OV90 and in the assay with Tov-21-G was “inactive” throughout. Besides, the Potency result in the assay on Tov112D was “inactive”. Besides, the Potency in the assay with SKOV3 was 11.2 µM (active).
